Measured values from PubChem BioAssay AID623868 (Vanderbilt High Throughput Screening Facility, 2012).
The whole screen tested about 2,100 compounds, of which about 760 (36%) were called active.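 The calls were made as follows: active = thallium-flux fluorescence traces judged by eye to show enhanced or reduced glutamate response, manual score 1 or -1, so both directions (some results past the limit were not filed as active); inactive = the rest, including fluorescent or raised-baseline compounds.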 Not all results are given here.

Experiment: non-GIRK thallium flux modulation in mGlu8 cells, confirmation, counter-screen for GIRK activator project, cell-based, HEK-293 rmGlu8, no GIRK (AID 623868);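 also: extra codes mark interference with 3 for fluorescent and 4 for baseline rise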
Conditions: thallium flux fluorescence, at 10 µM, actives lie on both sides, codes: 1 enhancer, -1 blocker, 0 none, thallium stimulus containing EC20 glutamate

| Compound | manual score |
| --- | --- |
| CS(=O)(=O)N(CC(=O)NCc1ccco1)c1ccc(Cl)c(C(F)(F)F)c1 | 0 (inactive) |
| CC(/C=N/n1c(COc2ccccc2)n[nH]c1=S)=C\c1ccccc1 | 0 (inactive) |
| S=C(NCCc1ccccc1)Nc1ccc(Cl)cc1Cl | 0 (inactive) |
| O=C(NC(=S)N1CCCCC1)c1cccs1 | 1 (active) |
| CC(C)Cn1c2c(c(O)c(C(=O)Nc3ncccc3O)c1=O)CCCC2 | -1 (active) |
| CCOc1ccc(-c2nnc(NC(=O)c3ccc(OCC(C)C)c(OC)c3)o2)cc1 | 1 (active) |
| Cc1cccc(C(=O)NC(=S)Nc2ccccc2C(F)(F)F)c1 | 1 (active) |
| N#C/C(=C\c1ccc(N2CCOCC2)o1)c1nc2ccccc2[nH]1 | 3 (inactive) |
| O=C(Nc1ccccc1)Nc1nccs1 | -0.5 (inactive) |
| O=C(NNC(=S)Nc1ccccc1)c1cccc(Br)c1 | 1 (active) |
| CCS(=O)(=O)Nc1ccc(-c2nnc(SCC(=O)c3ccc(NC(C)=O)c(OC)c3)o2)cc1 | 0 (inactive) |
| O=C(NC(=S)N(CCc1ccccc1)CCc1ccccc1)c1ccco1 | 1 (active) |
| Cc1ccccc1NC(=O)C(=O)NC(C)CCc1ccccc1 (stereo not given) | 0 (inactive) |
| Cc1ccc(N=Nc2ccc(O)c3ncccc23)cc1 | 1 (active) |
| CCOC(=O)c1ccccc1NC(=O)CSc1nnc(COc2ccccc2C)n1C | -1 (active) |
| CCc1ccc(-c2nc(CN3CCC(C(=O)NCc4ccco4)CC3)c(C)o2)cc1 | 0 (inactive) |
| CC1(C)Cc2ccccc2C(/C(=N\Nc2cccc(Cl)c2)C(N)=O)=N1 | 0 (inactive) |
| CCOC(=O)c1ccc(CNCc2ccc(Br)cc2)cc1 | 0 (inactive) |
| Cc1cc(O)c(C(C[N+](=O)[O-])c2ccc(Cl)cc2Cl)c(=O)o1 (stereo not given) | 0 (inactive) |
| CC(O)c1nc2ccccc2n1C1CCCCC1 (stereo not given) | 0 (inactive) |
| O=C(Nc1ccccc1C(=O)O)c1ccc(NC(=O)c2ccc(Br)o2)cc1 | -1 (active) |
| Cc1nc(SC2CCOC2=O)c2c(C)c(C)sc2n1 (stereo not given) | 1 (active) |

| Compound | manual score |
| --- | --- |
| Cc1cc(C)cc(OCC(=O)N2N=C(C(F)(F)F)CC2(O)C(C)(C)C)c1 (stereo not given) | 0 (inactive) |
| CC(C)(C)CC(=O)Nc1ccc(C(N)=O)cc1 | 0 (inactive) |
| CC(=O)c1c(C)[nH]c(C(=O)CSc2ncnc3sc(-c4ccccc4)cc23)c1C | 1 (active) |
| O=C(NC(=S)N(Cc1ccccc1)Cc1ccccc1)c1ccccc1F | 1 (active) |
| COc1ccc2cc(Br)ccc2c1CC(=O)NC1CC(C)(C)NC(C)(C)C1 | 0 (inactive) |
| Cc1ccc(NC(=O)CN2c3cccc4cccc(c34)S2(=O)=O)cc1S(=O)(=O)N1CCOCC1 | 0 (inactive) |
| CCc1cc(C(N)=O)c(NC(=O)c2ccc(OC)cc2)s1 | 0 (inactive) |
| Cc1cc(C)n(-c2ccc(C(=O)OCC(=O)Nc3ccc(Cl)c(S(=O)(=O)N(C)C)c3)cc2)n1 | 0 (inactive) |
| Cc1ccc(C(=O)NC2(C(F)(F)F)N=C3SCCN3C2=O)cc1 (stereo not given) | 0 (inactive) |
| COc1cc(NC(=O)Cc2cccs2)cc(OC)c1 | 0 (inactive) |
| Cc1[nH]n(-c2ccccc2)c(=O)c1/C=N/c1ccccn1 | 1 (active) |
| CCn1nc(C(=O)OCC(=O)c2c[nH]c3ccccc23)c2ccccc2c1=O | -1 (active) |
| O=c1c2cc(F)ccc2[nH]c(=S)n1CCCN1CCOCC1 | 0 (inactive) |
| COCCCN(C(=S)Nc1cccc(Cl)c1)C(C)c1ccncc1 (stereo not given) | 0 (inactive) |
| C=CCN(CC=C)C(=S)NC(=O)c1ccc(C)c(Br)c1 | 1 (active) |
| O=C(N/N=C/c1ccc2cccc(OCc3ccccc3)c2n1)c1ccc(Br)cc1 | 1 (active) |
| CCOC(=O)N1CCN(C(=O)CSc2nc3c(c(=O)n2-c2ccccc2OC)SCC3)CC1 | -1 (active) |
| C=CCNC(=O)C1CC(=O)N(c2ccc(OCC(=O)Nc3ccccc3)cc2)C1 (stereo not given) | 0 (inactive) |
| O=C(NC(=S)N1CCCc2ccccc21)c1ccc([N+](=O)[O-])cc1 | 1 (active) |
| COc1ccc(-c2c3c([nH]c(=S)c2C#N)CCC3)cc1 | 1 (active) |
| COc1cc(Cl)cc2c1Sc1ccccc1/C2=C/CCN(C)C | 0 (inactive) |
| CCc1nc(SCc2ccc(F)cc2)[nH]c(=O)c1C#N | 3 (inactive) |

| Compound | manual score |
| --- | --- |
| O=C(N/N=C\c1cc(Br)c(Br)o1)c1cncc(Br)c1 | 1 (active) |
| CCC(C(=O)OCC(=O)Nc1ccc(Cl)c(S(=O)(=O)N(C)C)c1)c1ccccc1 (stereo not given) | 0 (inactive) |
| CCCOC(=S)NC(=O)c1sc2ccccc2c1Cl | 1 (active) |
| CCOC(=O)c1c(NC(=O)CSc2nnc(Cc3csc(N)n3)n2C)sc(C)c1C | -1 (active) |
| CCNC(=S)Nc1nc2c(cc1C(=O)OCC)CCCC2 | 1 (active) |
| N#Cc1c(N2CCN(C(=O)c3ccccc3)CC2)nc(-c2ccccc2)c2c1CCCC2 | 0 (inactive) |
| COc1ccc(CCC(=O)NCc2cnn(C)c2)cc1 | 0 (inactive) |
| CCCCOC(=O)c1ccc(NC(=S)NC(=O)c2c(Cl)cnn2C)cc1 | 0.5 (inactive) |
| COc1ccc2cc(C(=O)NCC(=O)O)sc(=O)c2c1OC | 0 (inactive) |
| CC(=O)c1cccc(NC(=O)C2CCCN2S(=O)(=O)c2cccc3cccnc23)c1 (stereo not given) | 0 (inactive) |
| COCc1nnc(NC(=O)C(C)C)s1 | 0 (inactive) |
| CCC(CC)c1nnc(NC(=O)C2COc3ccccc3O2)s1 (stereo not given) | 0 (inactive) |
| Cc1ccc(C)c(N2CCN(C(=O)CCCOc3cc(=O)n(C)c4ccccc34)CC2)c1 | 0 (inactive) |
| COc1cccc(-c2nnc(Nc3nc4c(F)cccc4s3)o2)c1 | 1 (active) |
| C=CCN(CC=C)C(=S)NC(=O)/C=C/c1ccc(C)cc1 | 1 (active) |
| CC(=O)Nc1ccc(Oc2ncccn2)cc1 | 0 (inactive) |
| N#CC1=C(N)Oc2n[nH]c(-c3cccs3)c2C1c1ccoc1 (stereo not given) | 0 (inactive) |
| CC1CCc2nn(CC(=O)N3CCN(C(=O)c4ccco4)CC3)cc2C1 (stereo not given) | 0 (inactive) |
| Cn1cccc1CNC1CCCC1 | 0 (inactive) |
| Cc1ccc(Cn2c(SCC(=O)NCC3CCCO3)nc3c(sc4ccccc43)c2=O)cc1 (stereo not given) | 0 (inactive) |
| CNC(=S)N1CCN(c2ccc(OC)cc2)CC1 | 0 (inactive) |
